# Results from PubChem BioAssay.
# The source made the active and inactive calls. Unless noted, how the calls were made is not given here.
# Assays:
# [1] = anti-His antibody binders, primary screen, artefact control for SMM control protein annotation, biochemical, small-molecule microarray, 635 nm fluorescence (AID 1128); settings: anti-His Alexa647 antibody binding, higher = more signal;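 further: score merges feature fluorescence with signal-to-noise for each printed compound spot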
# [2] = test system: Human papillomavirus type 1a E7 protein (residues 1-88); assay: HPV1a E7 small-molecule binders, primary screen, biochemical, small-molecule microarray, residues 1-88, 635 nm (AID 1129); settings: small-molecule microarray binding, fluorescence 635 nm; higher = more signal
# [3] = molecular target: Focal adhesion kinase 1 (Homo sapiens) (UniProt Q05397); assay: small-molecule microarray binders of FAK, primary screen, biochemical, 635/667 nm fluorescence, BSA, DTT (AID 1130); settings: PTK2 binding, 635 nm fluorescence, higher = more signal;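 further: composite of spot emission at 667 nm and signal to noise over triplicate slides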
# Sequence of Focal adhesion kinase 1 (Homo sapiens) (Q05397 whole entry, looked up): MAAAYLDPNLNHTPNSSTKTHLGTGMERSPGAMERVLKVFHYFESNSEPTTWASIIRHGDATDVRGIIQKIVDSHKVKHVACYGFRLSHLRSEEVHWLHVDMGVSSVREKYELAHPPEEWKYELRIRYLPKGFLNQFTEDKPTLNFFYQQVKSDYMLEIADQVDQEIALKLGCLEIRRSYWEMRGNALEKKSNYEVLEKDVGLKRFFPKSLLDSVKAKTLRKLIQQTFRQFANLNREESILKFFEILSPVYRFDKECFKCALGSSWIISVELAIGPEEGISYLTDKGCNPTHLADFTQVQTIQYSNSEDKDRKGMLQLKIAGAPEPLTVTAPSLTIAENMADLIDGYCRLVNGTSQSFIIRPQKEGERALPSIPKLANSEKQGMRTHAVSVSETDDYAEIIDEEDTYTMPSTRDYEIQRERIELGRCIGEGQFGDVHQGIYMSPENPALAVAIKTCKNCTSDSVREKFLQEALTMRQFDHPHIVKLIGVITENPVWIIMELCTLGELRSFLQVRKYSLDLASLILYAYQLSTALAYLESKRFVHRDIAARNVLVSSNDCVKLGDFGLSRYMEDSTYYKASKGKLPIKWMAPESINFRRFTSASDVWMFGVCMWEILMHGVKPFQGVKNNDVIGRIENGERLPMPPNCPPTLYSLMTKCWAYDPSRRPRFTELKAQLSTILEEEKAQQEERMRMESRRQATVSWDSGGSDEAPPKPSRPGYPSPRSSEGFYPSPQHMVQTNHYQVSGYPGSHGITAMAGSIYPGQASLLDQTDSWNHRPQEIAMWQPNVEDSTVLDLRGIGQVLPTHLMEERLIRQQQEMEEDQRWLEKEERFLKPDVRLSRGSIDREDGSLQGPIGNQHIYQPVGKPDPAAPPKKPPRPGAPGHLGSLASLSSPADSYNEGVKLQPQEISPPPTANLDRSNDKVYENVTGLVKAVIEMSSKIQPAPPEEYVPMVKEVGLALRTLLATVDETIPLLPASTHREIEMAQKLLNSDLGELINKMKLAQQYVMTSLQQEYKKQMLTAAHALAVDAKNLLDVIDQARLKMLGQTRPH
# [4] = test system: Fibrinogen (Alexa647-labelled); assay: fibrinogen binders on compound microarrays, profiling panel, artefact control for SMM control-protein annotation, biochemical, small-molecule microarray, 635/667 nm fluorescence (AID 1131); settings: fibrinogen-A647 binding fluorescence, higher = more signal;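 further: z-score merges 667 nm fluorescence with per-spot signal-to-noise over triplicate slides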
# [5] = molecular target: Follistatin (Homo sapiens) (UniProt P19883); assay: follistatin binders on small-molecule microarrays, primary screen, biochemical, small-molecule microarray, 635/667 nm fluorescence (AID 1132); settings: FST binding, 635 nm fluorescence, higher = more signal
# Sequence of Follistatin (Homo sapiens) (P19883 whole entry, looked up): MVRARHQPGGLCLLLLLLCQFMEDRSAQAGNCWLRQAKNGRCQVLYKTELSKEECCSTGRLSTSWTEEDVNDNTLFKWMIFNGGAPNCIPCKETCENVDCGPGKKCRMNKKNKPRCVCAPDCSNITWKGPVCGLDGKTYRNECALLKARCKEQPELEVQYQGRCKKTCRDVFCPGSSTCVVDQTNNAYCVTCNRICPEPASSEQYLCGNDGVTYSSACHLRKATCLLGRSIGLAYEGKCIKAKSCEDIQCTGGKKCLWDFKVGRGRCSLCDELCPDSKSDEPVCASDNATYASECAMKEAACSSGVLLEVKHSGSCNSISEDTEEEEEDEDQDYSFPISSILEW
# [6] = molecular target: Fibroblast growth factor 2 (Homo sapiens) (UniProt P09038); assay: FGF2 binders on small-molecule microarrays, primary screen, biochemical, small-molecule microarray, 635/667 nm fluorescence (AID 1133); settings: small-molecule microarray binding, FGF2, fluorescence 635/667; higher = more signal
# Sequence of Fibroblast growth factor 2 (Homo sapiens) (P09038 whole entry, looked up): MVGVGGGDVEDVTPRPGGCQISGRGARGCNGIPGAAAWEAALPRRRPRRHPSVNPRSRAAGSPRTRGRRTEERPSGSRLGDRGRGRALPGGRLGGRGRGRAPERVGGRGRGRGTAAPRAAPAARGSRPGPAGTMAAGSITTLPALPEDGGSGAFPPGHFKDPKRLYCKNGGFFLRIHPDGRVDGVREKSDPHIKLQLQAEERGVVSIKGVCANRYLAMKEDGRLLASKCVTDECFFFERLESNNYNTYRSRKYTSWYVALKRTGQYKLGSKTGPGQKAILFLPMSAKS
# [7] = mitochondrial membrane potential change in A549 cells, profiling panel, cell-based, JC-1 fluorescence, basal, 24 h, 100 nL (AID 1138); settings: higher = more signal;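 further: A549 lung adenocarcinoma cells under basal conditions with no added stimulus; test concentration not given here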
# Lefty1 = Lefty1 binders on small-molecule microarrays, primary screen, biochemical, small-molecule microarray, 635/667 nm fluorescence (AID 1139); settings: small-molecule microarray binding, fluorescence 635/667; higher = more signal
# [8] = test system: wheat germ agglutinin (Triticum aestivum), Alexa647-labelled; assay: wheat germ agglutinin binders on compound microarrays, profiling panel, artefact control for SMM control-protein annotation, biochemical, small-molecule microarray, 635/667 nm fluorescence (AID 1140); settings: WGA-A647 binding, 635 nm fluorescence, higher = more signal;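 further: score merges 667 nm feature emission with signal to noise over triplicate slides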
# [9] = molecular target: Luciferin 4-monooxygenase (Photinus pyralis) (UniProt P08659); assay: firefly luciferase enzyme inhibitors, primary screen, biochemical, luminescence, purified enzyme, 2006 set (AID 1141); settings: SteadyGlo luminescence, 30 min, higher = more signal, called active from +8 up or from −8 down;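 further: cell-free assay with purified firefly luciferase at 100 ng per well in PBS; test concentration not given here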
# Sequence of Luciferin 4-monooxygenase (Photinus pyralis) (P08659 whole entry, looked up): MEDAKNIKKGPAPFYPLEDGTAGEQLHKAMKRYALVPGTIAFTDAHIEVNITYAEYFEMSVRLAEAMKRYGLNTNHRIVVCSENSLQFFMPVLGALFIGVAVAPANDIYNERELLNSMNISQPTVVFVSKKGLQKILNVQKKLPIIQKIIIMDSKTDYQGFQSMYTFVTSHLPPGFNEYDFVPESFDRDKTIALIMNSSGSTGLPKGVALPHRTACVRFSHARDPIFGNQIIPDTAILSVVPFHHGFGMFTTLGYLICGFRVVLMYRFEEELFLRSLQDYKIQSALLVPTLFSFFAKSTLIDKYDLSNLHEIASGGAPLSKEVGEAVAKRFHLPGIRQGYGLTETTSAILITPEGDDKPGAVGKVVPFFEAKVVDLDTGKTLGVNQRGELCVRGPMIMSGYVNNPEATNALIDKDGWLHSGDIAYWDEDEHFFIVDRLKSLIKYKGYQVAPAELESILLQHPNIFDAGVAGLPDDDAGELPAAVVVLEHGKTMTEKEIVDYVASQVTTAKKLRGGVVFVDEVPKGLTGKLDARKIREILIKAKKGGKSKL
# [10] = test system: Wnt5a (protein binding on small-molecule microarray); assay: Wnt5a binders on small-molecule microarray, primary screen, biophysical, 635/667 nm fluorescence (AID 1142); settings: 635 nm fluorescence, higher = more signal;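 further: fluorescence read at 667 nm with signal to noise per printed feature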
# [11] = cell viability in Huh7 cells, primary screen, cytotoxicity control for HCV replication inhibitor project, CellTiter-Glo luminescence, basal, 48 h (AID 1143); settings: Huh7 HCV replicon, higher = more signal, called active from +8 up or from −8 down;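 further: Huh7 hepatoma cells carrying a hepatitis C replication reporter with no stimulus; test concentration not given here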
# [12] = P. aeruginosa biofilm formation inhibitors, primary screen, PAO1 strain, BacTiter-Glo luminescence, LB-PBS (AID 1144); settings: 12 h, higher = more signal
# [13] = CREB reporter modulators without forskolin, primary screen, cell-based, PC12, CRE-LacZ reporter, unstimulated (AID 1145); settings: no forskolin, luminescence, 4.5 h, higher = more signal, called active from +8 up or from −8 down
# [14] = CREB reporter modulators under forskolin, primary screen, cell-based, PC12, CRE-LacZ reporter, forskolin-stimulated (AID 1146); settings: luminescence, 4.5 h, higher = more signal, called active from +8 up or from −8 down;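 further: PC12 cells with 6xCRE LacZ reporter stimulated by forskolin 10 µM; beta-galactosidase reporter signal reflecting CREB driven transcription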
# [15] = molecular target: Streptavidin (Streptomyces avidinii) (UniProt P22629); assay: streptavidin binders on small-molecule microarray, primary screen, artefact control for SMM compound annotation, biophysical, 635/667 nm fluorescence (AID 1147); settings: streptavidin binding, higher = more signal;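 further: signal reflects streptavidin binding to arrayed compounds as a control protein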
# Sequence of Streptavidin (Streptomyces avidinii) (P22629 whole entry, looked up): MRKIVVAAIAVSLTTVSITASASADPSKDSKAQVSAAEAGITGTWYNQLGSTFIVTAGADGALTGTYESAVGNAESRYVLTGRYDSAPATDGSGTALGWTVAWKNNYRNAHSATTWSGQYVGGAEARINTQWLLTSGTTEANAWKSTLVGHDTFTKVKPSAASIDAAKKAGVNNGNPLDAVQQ
# [16] = small-molecule binders of probe aInhba, primary screen, biochemical, small-molecule microarray, 635/667 nm fluorescence (AID 1148); settings: higher = more signal;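 further: score merges 667nm spot fluorescence with signal-to-noise for antibody binding to printed compounds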
# Torsin-1A (Homo sapiens) [17] = molecular target: Torsin-1A (Homo sapiens) (UniProt O14656); assay: torsin A binders from cell lysate, primary screen, small-molecule microarray, wild-type, 635/667 nm (AID 1149); settings: COS7 hTOR1A-WT lysate, 635 nm fluorescence, higher = more signal
# Sequence of Torsin-1A (Homo sapiens) (O14656 whole entry, looked up): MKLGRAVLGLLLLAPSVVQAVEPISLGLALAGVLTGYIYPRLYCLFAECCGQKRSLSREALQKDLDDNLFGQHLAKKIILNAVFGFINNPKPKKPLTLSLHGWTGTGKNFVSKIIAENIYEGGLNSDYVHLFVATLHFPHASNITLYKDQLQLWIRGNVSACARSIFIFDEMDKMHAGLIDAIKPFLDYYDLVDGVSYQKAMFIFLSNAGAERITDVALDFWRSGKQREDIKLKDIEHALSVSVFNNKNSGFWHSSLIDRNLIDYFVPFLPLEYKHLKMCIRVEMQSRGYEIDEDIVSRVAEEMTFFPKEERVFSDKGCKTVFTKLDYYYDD
# Torsin-1A (Homo sapiens) [18] = molecular target: Torsin-1A (Homo sapiens) (UniProt O14656); assay: small-molecule binders of mutant TOR1A in lysate, primary screen, cell lysate, small-molecule microarray, COS7 lysate, 635/667 nm fluorescence (AID 1150); settings: COS7 hTOR1A mutant lysate, 635 nm fluorescence, higher = more signal;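 further: score pools 667 nm emission and signal to noise measuring lysate protein binding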
# [19] = test system: Sonic hedgehog protein (Shh); assay: small-molecule binders of Shh protein, primary screen, biochemical, small-molecule microarray, 635/667 nm fluorescence (AID 1151); settings: small-molecule microarray binding, 635 nm fluorescence; higher = more signal;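 further: Shh protein binding to compounds spotted on small-molecule microarray slides; score combines spot fluorescence intensity with signal-to-noise across triplicate slides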
Structure (SMILES),composite z-score [1],composite z-score [2],composite z-score [3],composite z-score [4],composite z-score [5],composite z-score [6],z-score [7],composite z-score (Lefty1),composite z-score [8],z-score [9],composite z-score [10],z-score [11],z-score [12],z-score [13],z-score [14],composite z-score [15],composite z-score [16],composite z-score (Torsin-1A (Homo sapiens) [17]),composite z-score (Torsin-1A (Homo sapiens) [18]),composite z-score [19]
CCCCCCCCCCC(O)C1C=CC2C(=O)N(C)C(=O)C2N1N1CCCCC1 (stereo not given),0.373,-0.768,0.0399,-1.27,-2.14,-1.02,0.44,-1.84,-0.325,-0.224 (inactive),-0.542,-0.6 (inactive),0.816 (inactive),0.0569 (inactive),1.39 (inactive),-0.862,-0.0762,-0.0728,0.522,-1.89
Cc1ccc(S[C@]2(C(=O)NC3CC3)CC(=O)N(Cc3cc(C(F)(F)F)cc(C(F)(F)F)c3)[C@@H]2c2ccc(CO)cc2I)cc1,2.99,1.03,0.941,0.103,1.09,0.483,-0.271,-0.337,0.0196,0.717 (inactive),0.272,-0.636 (inactive),0.141 (inactive),-0.0243 (inactive),1.16 (inactive),0.389,0.532,-0.597,0.409,1.14
C=CCOC(=O)[C@H]1[C@@H]2C(=O)O[C@@H](c3ccccc3)[C@@H](c3ccccc3)N2[C@@H](c2ccc(OCCOC(=O)[C@@H]3C[C@@H]4C(=O)N[C@@H](CC(C)C)C(=O)N4[C@@H]3c3ccc(O)cc3)cc2)[C@]12C(=O)Nc1ccc(I)cc12,0.785,0.935,0.443,0.761,1.08,1.89,-0.946,0.677,0.902,-2.13 (inactive),0.15,-0.901 (inactive),-1.3 (inactive),0.281 (inactive),0.318 (inactive),0.149,-0.0791,0.637,1.22,1.91
C=CC[C@@]1(C(=O)O)N=C(c2ccc(OCCCO)cc2)O[C@@H]1c1ccccc1CN=[N+]=[N-],0.706,0.86,0.518,0.68,0.939,0.381,-0.472,0.588,1.24,-0.926 (inactive),0.229,-1.9 (inactive),-1.6 (inactive),-0.183 (inactive),-1.13 (inactive),1.93,-0.0736,-0.0975,0.884,0.582
CC(=O)c1ccc(C(O)C2C=CC3C(=O)N(C)C(=O)C3N2NC(=O)OC(C)(C)C)cc1 (stereo not given),0.777,1.23,1.54,1.05,0.046,0.14,-0.082,0.337,1.34,-0.068 (inactive),0.468,0.847 (inactive),0.626 (inactive),0.246 (inactive),1.51 (inactive),1.83,0.182,-0.0551,0.548,-0.0538
CCCC[C@@H]1C[C@H]1[C@@H](NC(=O)c1ccc(C(F)(F)F)cc1)c1ccc(C(=O)OC)cc1,1.21,0.411,0.135,0.366,1.25,-0.115,1.19,0.944,0.849,0.915 (inactive),1.16,-2.9 (inactive),0.164 (inactive),0.583 (inactive),-0.269 (inactive),1.59,-0.0092,3.21,3.93,1.91
COC(=O)C(CC#Cc1ccc2c(c1)[C@]1(C(=O)N2)[C@H](c2ccc(O)cc2)N2[C@H](c3ccccc3)[C@H](c3ccccc3)OC(=O)[C@H]2[C@@H]1C(=O)N1CCc2cc(OC)c(OC)cc2C1)C(=O)OC,1.54,0.953,-0.0453,0.742,1.36,1.17,-0.654,1.54,0.384,-0.0494 (inactive),0.294,-0.26 (inactive),0.786 (inactive),0.918 (inactive),0.351 (inactive),0.455,-0.101,0.966,0.48,1.31
CN(C)CCCC[C@@H]1NC(=O)[C@@H]2C[C@H](C(=O)NCCCCCCNC(=O)CS)[C@H](c3cccc(OCCO)c3)N2C1=O,1.5,0.0742,0.819,-1.07,0.541,0.541,1.12,0.273,0.235,-0.402 (inactive),0.152,0.425 (inactive),-0.332 (inactive),-0.256 (inactive),-0.995 (inactive),-0.149,-0.0471,0.77,0.702,0.919
COCCOC(=O)N1C(=O)[C@@]2(c3cc(C#CCC(C(=O)OC)C(=O)OC)ccc31)[C@H](C(=O)N1CCCCCCC1)[C@H]1C(=O)O[C@H](c3ccccc3)[C@H](c3ccccc3)N1[C@@H]2c1ccccc1OCCO,2.09,1.18,0.945,0.775,1.45,1.43,-1.49,0.884,1.46,-0.694 (inactive),1.21,-5.66 (inactive),-0.728 (inactive),-0.475 (inactive),-0.981 (inactive),2.68,1.91,1.27,1.23,2.06
